Out of some 5,500 compounds screened, about 2,000 (36%) were called active. About 18% were inconclusive and are not listed. No stated cut-off is given here; in the data, active means normalized growth mostly below about 0.91 (no sharp cut-off); inconclusive means no clear call, values can overlap the other calls; inactive means mostly above about 0.92. Some of the results follow.
Assay: chemical genetic growth profiling, strain panel (AID 1159580);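 further: tested at 20 µM; growth read once vehicle control cultures reached saturation at 30 °C; 1 = growth at the plate median or of vehicle wells; lower values mean less growth of the strain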
Conditions: S. cerevisiae deletion strains, growth OD
[1] = locus YAL013W, strain DEP1, active compounds read low
[2] = locus YDR150W, strain NUM1, active compounds read low
[3] = locus YGR078C, strain PAC10, active compounds read low
[4] = locus YHR030C, strain SLT2, active compounds read low
[5] = locus YJR075W, strain HOC1, active compounds read low
[6] = locus YNL128W, strain TEP1, active compounds read low
[7] = locus YNL153C, strain GIM3, active compounds read low
[8] = locus YNL322C, strain KRE1, active compounds read low
[9] = locus YPL055C, strain LGE1, active compounds read low

Measured: normalized growth

COC(=O)c1cc(OC)c(OC)c(OC)c1NS(=O)(=O)c1cc(OC)ccc1OC
inactive: [1] 0.999 | locus YBR229C, strain ROT2, active compounds read low 0.999 | locus YCL061C, strain MRC1, active compounds read low 0.974 | locus YDL101C, strain DUN1, active compounds read low 0.968 | locus YDL134C, strain PPH21, active compounds read low 1.02 | [2] 0.984 | locus YEL061C, strain CIN8, active compounds read low 1.03 | [3] 0.983 | locus YGR229C, strain SMI1, active compounds read low 1.01 | [4] 0.965 | locus YHR087W, strain rtc3, active compounds read low 1.03 | locus YJR043C, strain POL32, active compounds read low 0.987 | [5] 0.992 | locus YLR039C, strain RIC1, active compounds read low 0.984 | locus YLR058C, strain SHM2 (second series), active compounds read low 1.02 | locus YLR085C, strain ARP6, active compounds read low 1.02 | locus YLR262C, strain YPT6, active compounds read low 1.02 | locus YML094W, strain GIM5, active compounds read low 1.04 | locus YMR219W, strain ESC1, active compounds read low 1 | locus YMR263W, strain SAP30, active compounds read low 1 | [6] 1 | [7] 0.992 | locus YNL298W, strain CLA4 (second series), active compounds read low 0.987 | [8] 0.996 | locus YNR030W, strain Alg12, active compounds read low 1.01 | locus YOL006C, strain TOP1, active compounds read low 0.981 | [9] 1.03 | locus YPL241C, strain CIN2, active compounds read low 0.983 | locus YPR135W, strain CTF4, active compounds read low 0.969

COc1cc(C(O)C(=O)O)ccc1O (centres undefined)
inactive: [1] 0.996 | locus YAL040C, strain CLN3, active compounds read low 0.984 | locus YCL061C, strain MRC1 (second series), active compounds read low 0.994 | [2] 0.994 | locus YDR363W, strain ESC2, active compounds read low 1.01 | locus YER002W, strain NOP16, active compounds read low 1.03 | [3] 1 | [5] 0.991 | locus YMR307W, strain GAS1, active compounds read low 0.989 | [6] 0.986 | [7] 1.01 | locus YNL175C, strain NOP13, active compounds read low 0.992 | locus YNL197C, strain WHI3, active compounds read low 1.01 | locus YNL224C, strain SQS1, active compounds read low 1.02 | [8] 0.998 | locus YOR083W, strain WHI5 (second series), active compounds read low 1.01 | [9] 1.01

COc1ccc(C(C)=O)c(O)c1
inactive: [4] 0.966 | locus YHR079C, strain IRE1, active compounds read low 0.965 | locus YJL095W, strain BCK1, active compounds read low 0.968 | locus YJR066W, strain TOR1, active compounds read low 0.905 | locus YLR113W, strain HOG1, active compounds read low 0.96 | locus YNL183C, strain NPR1, active compounds read low 0.892 | locus YOR231W, strain MKK1, active compounds read low 0.968 | locus YPL256C, strain CLN2, active compounds read low 0.957
